Reference: PubChem BioAssay (EPA / NIEHS)
Inconclusive results are not listed. Calls of active or inactive are those of the source. The calls were made as follows, unless noted: active = hit-call score of the fitted dose curve at least 0.9, where 1 is the maximum; inconclusive = response in the unintended direction; inactive = score below 0.9.

Key:
[1] = ATG_M_19_TRANS: Attagene TRANS-FACTORIAL HepG2 Assay for M19 Transcription Factor (Internal Marker) (AID 2282974); conditions: HepG2 Attagene TRANS-FACTORIAL M19 internal marker reporter
In short: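 Measured here: internal-marker reporter transcript from HepG2 cells transfected with MRTUs, harvested at 24 h. cDNA PCR products were 6-FAM labelled by primer extension, cut with HpaI for 2 h at 37 C, and resolved by CE.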

[2] = ATG_GAL4_TRANS: Attagene TRANS-FACTORIAL HepG2 Assay for GAL4 (Internal Marker) (AID 2282976); conditions: HepG2 Attagene TRANS GAL4 internal marker reporter
In short: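 Fluorescence from capillary electrophoresis of labelled RT-PCR products quantifies reporter mRNA induction after 24 h dosing of HepG2 cells carrying transfected GAL4-UAS reporter transcription units. Vehicle DMSO serves as baseline.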

[3] = target: Oxysterols receptor LXR-alpha (Homo sapiens) (UniProt Q13133); assay: ATG_LXRa_TRANS: Attagene TRANS-FACTORIAL HepG2 Assay for human Liver X Receptor alpha (LXRa) (AID 2282980); conditions: HepG2 Attagene TRANS reporter, LXRa transactivation
In short: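 Transient HepG2 transfectants, 24 h dosing, RT-PCR/CE mRNA reporter quantitation; gain-of-signal vs DMSO.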

[4] = target: Oxysterols receptor LXR-beta (Homo sapiens) (UniProt P55055); assay: ATG_LXRb_TRANS: Attagene TRANS-FACTORIAL HepG2 Assay for human Liver X Receptor beta (LXRb) (AID 2282981); conditions: HepG2 Attagene TRANS GAL4-LXRb reporter, mRNA
In short: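 After 24 h of chemical treatment, transfected HepG2 cells yield total RNA; reporter cDNA is PCR-amplified, FAM-labelled, HpaI-cut and run on capillary electrophoresis. Signal reflects chimeric LXRb-Gal4 activity on GAL4-UAS reporters.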

[5] = target: Nuclear receptor subfamily 4 group A member 2 (Homo sapiens) (UniProt P43354); assay: ATG_NURR1_TRANS: Attagene TRANS-FACTORIAL HepG2 Assay for human Nuclear Receptor Related Protein 1 (NURR1) (AID 2282985); conditions: HepG2 Attagene TRANS reporter, mRNA readout
In short: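 Measures transcriptional activation by an exogenous NR-Gal4 chimera in transfected HepG2 liver cells. After 24 h, reporter RNA is reverse-transcribed, amplified and resolved by capillary electrophoresis; DMSO defines baseline.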

[6] = target: human Peroxisome Proliferator-activated Receptor delta (PPARd), PPARD (gene 5467) (UniProt Q03181); assay: ATG_PPARd_TRANS: Attagene TRANS-FACTORIAL HepG2 Assay for human Peroxisome Proliferator-activated Receptor delta (PPARd) (AID 2283002)
In short: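 Read-out is induced reporter mRNA, quantified by RT-PCR with fluorescent labelling and capillary electrophoresis after 24 h dosing. Cells are HepG2 transiently carrying multiple GAL4-UAS reporter units driven by exogenous NR-GAL4 chimeras; DMSO serves as baseline.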

[7] = target: Peroxisome proliferator-activated receptor gamma (Homo sapiens) (UniProt P37231); assay: ATG_PPARg_TRANS: Attagene TRANS-FACTORIAL HepG2 Assay for human Peroxisome Proliferator-activated Receptor-gamma (PPARg) (AID 2283007)
In short: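 Multiplexed reporter transcription units in HepG2, 24 h dosing, reporter transcripts quantified by fluorescent RT-PCR and capillary electrophoresis. Increase over DMSO scored.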

[8] = target: human Vitamin D Receptor (VDR), VDR (gene 7421) (UniProt P11473); assay: ATG_VDR_TRANS: Attagene TRANS-FACTORIAL HepG2 Assay for human Vitamin D Receptor (VDR) (AID 2283022)
In short: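 Fluorescence of labelled reporter cDNA fragments, resolved by capillary electrophoresis, gives mRNA induction after 24 h treatment of HepG2 cells carrying transfected Gal4-fusion reporter units. Activity is fitted in the positive direction with DMSO as baseline.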

[9] = ATG_NF_kB_CIS: Attagene CIS-FACTORIAL HepG2 Assay for human Nuclear Factor Kappa B (NF-kB) (AID 2282991; active = hit-call score of the fitted dose curve at least 0.9, where 1 is the maximum; inactive = score below 0.9); conditions: HepG2 Attagene cis-factorial NF-kB reporter mRNA; actives raise or lower the signal
In short: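 HepG2, transient multi-reporter transfection, cis promoter elements (endogenous TFs). 24 h exposure. Total RNA → RT → PCR → 6-FAM label → HpaI → CE. Gain/loss vs DMSO.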

[10] = target: human RAR-related Orphan Receptor gamma (RORg), RORC (gene 6097) (UniProt P51449); assay: ATG_RORg_TRANS: Attagene TRANS-FACTORIAL HepG2 Assay for human RAR-related Orphan Receptor gamma (RORg) (AID 2283011)
In short: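 Activity is scored as increase in GAL4-UAS reporter mRNA over DMSO, detected by fluorescent RT-PCR and capillary electrophoresis in HepG2 cells transiently expressing a RORg-Gal4 chimera, 24 h after dosing.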

[11] = target: human Thyroid Receptor alpha (THRa1), THRA (gene 7067) (UniProt P10827); assay: ATG_THRa1_TRANS: Attagene TRANS-FACTORIAL HepG2 Assay for human Thyroid Receptor alpha (THRa1) (AID 2283014)
In short: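 First, HepG2 cells receive multiple GAL4-UAS reporter units and the chimeric receptor. They are then dosed for 24 h, after which RNA is reverse-transcribed, amplified, labelled, HpaI-cut and sized by capillary electrophoresis; gain relative to DMSO is scored.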

[12] = TOX21_p53_BLA_p4_viability: Viability Assessment in the Tox21 HCT-116 p53 Agonism Beta-lactamase Assay, Phase 4 (AID 2283597);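 also: hits lower the luminescence signal meaning cytotoxicity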
In short: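 Viability is taken as cellular ATP: after 16 h compound exposure of HCT116 cells and a 2 h room-temperature CCF4-AM substrate step, CellTiter-Glo reagent is added and luminescence is measured 30 min later.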

[13] = ATG_VDRE_CIS: Attagene CIS-FACTORIAL HepG2 Assay for human Vitamin D Receptor Element (VDRE) (AID 2282968; active = hit-call score of the fitted dose curve at least 0.9, where 1 is the maximum; inactive = score below 0.9); conditions: HepG2 VDRE cis-reporter transcription, actives raise or lower the signal
In short: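 Measures endogenous factor activity through cis-element-driven reporter transcripts in transiently transfected HepG2. Cells are treated 24 h; reporter mRNA is quantified by RT-PCR and capillary electrophoresis; fitting is bidirectional.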

[14] = target: Glucocorticoid receptor (Homo sapiens) (UniProt P04150); assay: ATG_GR_TRANS: Attagene TRANS-FACTORIAL HepG2 Assay for human Glucocorticoid Receptor (GR) (AID 2282978); conditions: HepG2 Attagene TRANS GR reporter, mRNA transcription;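 also: activators score as hits since higher reporter transcript over DMSO is fitted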
In short: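 Measurement of GAL4-UAS-driven reporter mRNA in human HepG2 liver cells 24 h post-dosing, using RT-PCR with fluorescent labelling and capillary electrophoresis; the transfected constructs report exogenous NR-GAL4 chimera activity, fitted upward against DMSO.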

[15] = target: Bile acid receptor (Homo sapiens) (UniProt Q96RI1); assay: ATG_FXR_TRANS: Attagene TRANS-FACTORIAL HepG2 Assay for Farnesoid X Receptor (FXR) (AID 2282979); conditions: HepG2 Attagene TRANS FXR-GAL4 reporter transcription;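 also: hits raise reporter mRNA above DMSO so AC50 marks FXR activation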
In short: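 Chimeric FXR-GAL4 activity in transiently transfected human HepG2 liver cells is scored as induction of reporter mRNA after 24 h of dosing. Detection uses RT-PCR with fluorescent labelling and capillary electrophoresis, with DMSO serving as baseline.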

[16] = ATG_M_06_TRANS: Attagene TRANS-FACTORIAL HepG2 Assay for M06 Transcription Factor (Internal Marker) (AID 2282983); conditions: HepG2 Attagene TRANS M06 internal marker reporter;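 also: reporter transcript level by RT-PCR then capillary electrophoresis fluorescence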
In short: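 Human liver HepG2 cells bearing transiently transfected chimeric NR-GAL4 reporter units were treated with chemicals for 24 h. Total RNA was reverse-transcribed, reporter sequences amplified and labelled, then quantified by capillary electrophoresis. Activity was fitted upward relative to DMSO.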

[17] = CCTE_Harrill_HTTr_Viability_MCF7: CCTE's 6-hour Cell Viability Assessment for the High-Throughput Transcriptomics (HTTr) Platform, in MCF-7 cells cultured in DMEM + 10% fetal bovine serum, Harrill Lab (AID 2284010; active = hit-call score of the fitted dose curve at least 0.9, where 1 is the maximum; inactive = score below 0.9)
In short: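 Eight-point concentration series, six-hour exposure. Propidium iodide exclusion imaged to assess membrane integrity as a cytotoxicity readout; bidirectional fitting was done with DMSO as negative control and activity baseline.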

[18] = CCTE_Harrill_HTTr_Apoptosis_MCF7: CCTE's 6-hour Apoptosis Assessment for the High-Throughput Transcriptomics (HTTr) Platform, in MCF-7 cells cultured in DMEM + 10% fetal bovine serum, Harrill Lab (AID 2284011; active = hit-call score of the fitted dose curve at least 0.9, where 1 is the maximum; inactive = score below 0.9)
In short: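 Cells are dosed with test chemicals at eight concentrations and imaged 6 hours later for caspase-3/7 activity using a green fluorogenic detection reagent. Activity is fitted in both directions against DMSO controls.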

[19] = target: Nuclear receptor subfamily 1 group I member 3 (Homo sapiens) (UniProt Q14994); assay: ATG_CAR_TRANS: Attagene TRANS-FACTORIAL HepG2 Assay for human Constitutive Androstane Receptor (CAR) (AID 2282969); conditions: HepG2 Attagene TRANS-FACTORIAL CAR reporter;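 also: activators raise reporter mRNA above DMSO so AC50 marks induction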
In short: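 Signal is reporter mRNA induction relative to DMSO, measured 24 h after dosing by RT-PCR with fluorescent primer extension and capillary electrophoresis. Human HepG2 liver cells carried transiently transfected chimeric NR-Gal4/GAL4-UAS reporter constructs.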

[20] = target: human RAR-related Orphan Receptor beta (RORb), RORB (gene 6096) (UniProt Q92753); assay: ATG_RORb_TRANS: Attagene TRANS-FACTORIAL HepG2 Assay for human RAR-related Orphan Receptor beta (RORb) (AID 2283010)
In short: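 Multiplexed transcription-factor reporter assay: HepG2 cells transiently carrying NR-Gal4/GAL4-UAS constructs, 24 h treatment, mRNA quantified by RT-PCR plus capillary electrophoresis fluorescence; activity scored as induction over DMSO.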

human Peroxisome Proliferator-activated Receptor delta (PPARd), PPARD (gene 5467), sequence (Q03181 whole entry, looked up, the tested form may be a part): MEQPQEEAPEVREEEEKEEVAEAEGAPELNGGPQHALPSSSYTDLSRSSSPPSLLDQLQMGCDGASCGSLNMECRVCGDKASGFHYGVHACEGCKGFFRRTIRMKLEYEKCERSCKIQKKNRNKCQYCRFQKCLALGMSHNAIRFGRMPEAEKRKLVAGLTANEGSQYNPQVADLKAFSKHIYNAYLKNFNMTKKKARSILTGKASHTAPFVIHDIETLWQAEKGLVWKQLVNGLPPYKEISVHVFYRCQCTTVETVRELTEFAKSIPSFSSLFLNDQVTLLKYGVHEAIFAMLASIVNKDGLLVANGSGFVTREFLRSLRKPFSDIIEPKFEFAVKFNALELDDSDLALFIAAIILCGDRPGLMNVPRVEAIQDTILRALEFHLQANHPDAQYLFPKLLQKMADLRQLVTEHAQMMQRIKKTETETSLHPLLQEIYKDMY
human RAR-related Orphan Receptor gamma (RORg), RORC (gene 6097), sequence (P51449 whole entry, looked up, the tested form may be a part): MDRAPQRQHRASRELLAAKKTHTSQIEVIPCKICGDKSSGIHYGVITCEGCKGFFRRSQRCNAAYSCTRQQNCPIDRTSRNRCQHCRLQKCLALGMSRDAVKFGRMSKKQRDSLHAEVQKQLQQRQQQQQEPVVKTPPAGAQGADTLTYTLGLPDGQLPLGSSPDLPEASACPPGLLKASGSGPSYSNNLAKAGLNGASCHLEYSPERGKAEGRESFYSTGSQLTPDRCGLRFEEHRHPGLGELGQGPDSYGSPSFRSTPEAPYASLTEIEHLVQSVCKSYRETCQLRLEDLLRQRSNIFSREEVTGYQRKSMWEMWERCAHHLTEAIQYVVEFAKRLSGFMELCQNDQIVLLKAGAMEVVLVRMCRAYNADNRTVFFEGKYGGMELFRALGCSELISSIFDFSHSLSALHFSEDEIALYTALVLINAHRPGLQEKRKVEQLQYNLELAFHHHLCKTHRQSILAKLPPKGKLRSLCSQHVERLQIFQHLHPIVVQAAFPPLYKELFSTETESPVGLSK
Oxysterols receptor LXR-alpha (Homo sapiens), sequence (Q13133 whole entry, looked up): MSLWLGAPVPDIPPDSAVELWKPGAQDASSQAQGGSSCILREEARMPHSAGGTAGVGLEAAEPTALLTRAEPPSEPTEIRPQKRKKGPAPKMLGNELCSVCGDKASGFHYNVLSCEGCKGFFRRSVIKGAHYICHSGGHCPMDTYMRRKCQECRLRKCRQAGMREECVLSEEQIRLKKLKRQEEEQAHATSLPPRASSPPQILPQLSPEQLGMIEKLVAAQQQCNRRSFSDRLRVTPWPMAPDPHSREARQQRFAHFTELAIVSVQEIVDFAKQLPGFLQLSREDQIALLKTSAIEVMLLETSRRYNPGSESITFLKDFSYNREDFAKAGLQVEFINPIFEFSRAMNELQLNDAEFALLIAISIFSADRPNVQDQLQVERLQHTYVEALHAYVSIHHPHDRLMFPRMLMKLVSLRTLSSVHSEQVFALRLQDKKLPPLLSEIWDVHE
human RAR-related Orphan Receptor beta (RORb), RORB (gene 6096), sequence (Q92753 whole entry, looked up, the tested form may be a part): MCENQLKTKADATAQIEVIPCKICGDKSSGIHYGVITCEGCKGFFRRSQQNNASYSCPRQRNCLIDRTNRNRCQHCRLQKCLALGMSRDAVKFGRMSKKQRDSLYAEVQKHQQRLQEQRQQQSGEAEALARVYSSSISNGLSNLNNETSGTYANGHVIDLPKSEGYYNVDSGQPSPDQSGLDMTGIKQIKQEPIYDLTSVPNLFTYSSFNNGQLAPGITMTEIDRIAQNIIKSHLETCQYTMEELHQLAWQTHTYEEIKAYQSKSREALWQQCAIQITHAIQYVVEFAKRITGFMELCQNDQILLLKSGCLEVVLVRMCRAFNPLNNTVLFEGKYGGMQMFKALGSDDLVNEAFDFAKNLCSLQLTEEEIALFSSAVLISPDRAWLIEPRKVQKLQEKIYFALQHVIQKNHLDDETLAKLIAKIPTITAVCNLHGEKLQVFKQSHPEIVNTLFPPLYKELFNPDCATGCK
Glucocorticoid receptor (Homo sapiens), sequence (P04150 whole entry, looked up, the tested form may be a part): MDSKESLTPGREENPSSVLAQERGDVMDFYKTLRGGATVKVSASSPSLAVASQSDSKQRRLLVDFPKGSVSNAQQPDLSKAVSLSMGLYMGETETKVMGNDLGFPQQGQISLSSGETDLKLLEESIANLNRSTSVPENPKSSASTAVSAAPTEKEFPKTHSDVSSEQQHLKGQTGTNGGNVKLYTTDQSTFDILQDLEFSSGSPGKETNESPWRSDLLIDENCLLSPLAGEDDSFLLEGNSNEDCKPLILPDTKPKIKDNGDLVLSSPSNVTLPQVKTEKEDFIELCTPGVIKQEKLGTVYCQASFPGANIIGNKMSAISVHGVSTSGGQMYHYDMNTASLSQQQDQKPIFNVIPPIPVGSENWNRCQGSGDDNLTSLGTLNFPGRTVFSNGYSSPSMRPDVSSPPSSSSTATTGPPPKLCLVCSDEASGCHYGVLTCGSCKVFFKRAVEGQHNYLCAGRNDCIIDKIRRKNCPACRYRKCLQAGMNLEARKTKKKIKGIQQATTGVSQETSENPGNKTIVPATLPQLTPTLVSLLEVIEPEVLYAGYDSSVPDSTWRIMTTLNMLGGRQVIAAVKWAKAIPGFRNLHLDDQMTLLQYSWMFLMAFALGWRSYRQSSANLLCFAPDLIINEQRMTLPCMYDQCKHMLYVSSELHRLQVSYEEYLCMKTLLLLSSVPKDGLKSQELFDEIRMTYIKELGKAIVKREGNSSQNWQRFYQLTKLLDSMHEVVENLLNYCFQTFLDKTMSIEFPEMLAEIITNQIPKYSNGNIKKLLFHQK
Oxysterols receptor LXR-beta (Homo sapiens), sequence (P55055 whole entry, looked up, the tested form may be a part): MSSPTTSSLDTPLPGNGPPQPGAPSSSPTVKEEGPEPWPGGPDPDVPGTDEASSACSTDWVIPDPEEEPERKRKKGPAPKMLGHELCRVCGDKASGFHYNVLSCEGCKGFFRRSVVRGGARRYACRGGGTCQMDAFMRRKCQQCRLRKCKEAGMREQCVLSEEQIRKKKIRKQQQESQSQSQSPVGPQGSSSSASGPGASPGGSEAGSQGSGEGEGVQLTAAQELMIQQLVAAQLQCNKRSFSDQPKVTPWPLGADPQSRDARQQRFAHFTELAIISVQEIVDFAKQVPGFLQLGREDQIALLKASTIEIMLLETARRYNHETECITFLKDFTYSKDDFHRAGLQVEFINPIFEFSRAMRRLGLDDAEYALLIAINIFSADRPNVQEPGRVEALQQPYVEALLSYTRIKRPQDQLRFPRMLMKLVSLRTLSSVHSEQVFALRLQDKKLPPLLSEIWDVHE
human Vitamin D Receptor (VDR), VDR (gene 7421), sequence (P11473 whole entry, looked up, the tested form may be a part): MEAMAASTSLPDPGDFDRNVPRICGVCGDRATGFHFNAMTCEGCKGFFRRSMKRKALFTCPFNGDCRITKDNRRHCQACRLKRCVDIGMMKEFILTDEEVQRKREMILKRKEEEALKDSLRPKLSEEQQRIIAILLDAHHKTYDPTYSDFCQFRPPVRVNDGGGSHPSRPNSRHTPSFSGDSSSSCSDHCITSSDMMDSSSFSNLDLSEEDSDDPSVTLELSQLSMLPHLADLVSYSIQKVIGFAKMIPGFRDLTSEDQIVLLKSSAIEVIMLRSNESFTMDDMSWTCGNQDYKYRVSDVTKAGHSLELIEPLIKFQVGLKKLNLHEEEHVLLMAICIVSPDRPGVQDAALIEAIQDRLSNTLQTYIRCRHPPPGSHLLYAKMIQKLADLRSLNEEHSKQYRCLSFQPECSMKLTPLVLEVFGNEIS
Peroxisome proliferator-activated receptor gamma (Homo sapiens), sequence (P37231 whole entry, looked up): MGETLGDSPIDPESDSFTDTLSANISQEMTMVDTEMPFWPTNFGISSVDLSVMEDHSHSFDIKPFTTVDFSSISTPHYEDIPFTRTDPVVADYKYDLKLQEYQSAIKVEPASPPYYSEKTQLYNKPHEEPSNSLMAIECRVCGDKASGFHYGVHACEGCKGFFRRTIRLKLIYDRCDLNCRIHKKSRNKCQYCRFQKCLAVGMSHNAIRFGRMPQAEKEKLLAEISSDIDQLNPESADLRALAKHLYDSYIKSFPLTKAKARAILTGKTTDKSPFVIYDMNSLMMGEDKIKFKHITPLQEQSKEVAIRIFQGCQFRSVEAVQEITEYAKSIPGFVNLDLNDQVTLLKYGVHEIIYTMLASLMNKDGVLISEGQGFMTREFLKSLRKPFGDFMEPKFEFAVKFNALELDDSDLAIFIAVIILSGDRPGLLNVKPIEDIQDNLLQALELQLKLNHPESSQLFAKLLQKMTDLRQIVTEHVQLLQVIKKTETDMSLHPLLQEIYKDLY
human Thyroid Receptor alpha (THRa1), THRA (gene 7067), sequence (P10827 whole entry, looked up, the tested form may be a part): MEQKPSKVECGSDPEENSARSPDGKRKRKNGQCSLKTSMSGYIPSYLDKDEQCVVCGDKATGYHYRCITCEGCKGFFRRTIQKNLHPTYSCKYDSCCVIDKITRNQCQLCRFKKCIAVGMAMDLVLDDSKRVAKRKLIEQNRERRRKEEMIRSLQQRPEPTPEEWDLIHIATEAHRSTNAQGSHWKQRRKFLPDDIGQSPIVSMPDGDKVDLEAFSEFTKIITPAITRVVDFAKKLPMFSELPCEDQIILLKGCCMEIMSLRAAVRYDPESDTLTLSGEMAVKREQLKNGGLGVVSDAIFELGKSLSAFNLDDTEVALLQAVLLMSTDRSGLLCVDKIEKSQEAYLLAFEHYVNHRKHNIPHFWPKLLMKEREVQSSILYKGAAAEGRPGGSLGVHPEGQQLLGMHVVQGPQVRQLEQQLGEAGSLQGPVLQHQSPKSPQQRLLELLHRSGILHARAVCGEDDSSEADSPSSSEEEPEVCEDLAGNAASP
Nuclear receptor subfamily 1 group I member 3 (Homo sapiens), sequence (Q14994 whole entry, looked up, the tested form may be a part): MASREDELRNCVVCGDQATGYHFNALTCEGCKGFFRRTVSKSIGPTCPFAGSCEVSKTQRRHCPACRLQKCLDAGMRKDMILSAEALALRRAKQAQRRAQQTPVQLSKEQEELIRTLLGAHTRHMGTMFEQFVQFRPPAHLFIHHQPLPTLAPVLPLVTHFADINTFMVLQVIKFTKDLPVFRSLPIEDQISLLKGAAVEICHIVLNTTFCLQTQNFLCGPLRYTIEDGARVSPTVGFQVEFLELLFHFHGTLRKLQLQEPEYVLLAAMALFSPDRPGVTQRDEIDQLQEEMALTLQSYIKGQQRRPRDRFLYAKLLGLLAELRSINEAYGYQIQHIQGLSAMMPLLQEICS

## CCCCCCC1CCC(=O)O1 (stereo unspecified)
[1]
  outcome: inactive
[2]
  outcome: inactive
[3]
  outcome: inactive
[4]
  outcome: inactive
[5]
  outcome: inactive
[6]
  outcome: inactive
[7]
  outcome: inactive
[8]
  outcome: inactive

## COC(OC)C(C)c1ccccc1 (stereo unspecified)
[2]
  outcome: inactive
[9]
  outcome: inactive
[6]
  outcome: inactive
[10]
  outcome: inactive
[11]
  outcome: inactive
[8]
  outcome: inactive
[12]
  outcome: inactive

## c1ccc(CNc2ncnc3nc[nH]c23)cc1
[13]
  outcome: inactive
[1]
  outcome: inactive
[14]
  outcome: inactive
[15]
  outcome: inactive
[3]
  outcome: inactive
[4]
  outcome: inactive
[16]
  outcome: inactive
[9]
  outcome: inactive
[11]
  outcome: inactive
[12]
  outcome: inactive
[17]
  outcome: inactive
[18]
  outcome: inactive

## CCCCCCC(O)CCCCCCCCCCC(=O)OC (stereo unspecified)
[13]
  outcome: inactive
[19]
  outcome: inactive
[14]
  outcome: inactive
[3]
  outcome: inactive
[5]
  outcome: inactive
[6]
  AC50: 22.8 µM (active)
[11]
  outcome: inactive
[8]
  outcome: inactive
[12]
  outcome: inactive

## O=C1CCCCCCCCCCCCCC1
[13]
  outcome: inactive
[14]
  outcome: inactive
[3]
  outcome: inactive
[4]
  outcome: inactive
[16]
  outcome: inactive
[5]
  AC50: 25.7 µM (active)
[9]
  outcome: inactive
[6]
  outcome: inactive
[8]
  outcome: inactive
[12]
  outcome: inactive

## O=[N+]([O-])c1ccccc1C(F)(F)F
[19]
  outcome: inactive
[1]
  outcome: inactive
[2]
  outcome: inactive
[7]
  outcome: inactive
[20]
  outcome: inactive
[10]
  outcome: inactive
[8]
  outcome: inactive
[12]
  outcome: inactive

## C=C(C)C(=O)OCC1CCCO1 (stereo unspecified)
[13]
  outcome: inactive
[19]
  outcome: inactive
[14]
  outcome: inactive
[15]
  outcome: inactive
[4]
  outcome: inactive
[6]
  outcome: inactive
[11]
  outcome: inactive

## CCCC(=O)OC
[13]
  outcome: inactive
[4]
  outcome: inactive
[5]
  outcome: inactive
[7]
  outcome: inactive
[10]
  outcome: inactive
[8]
  outcome: inactive

## Cc1ccccc1S(=O)(=O)O
[1]
  outcome: inactive
[20]
  outcome: inactive
[12]
  outcome: inactive

## CC(=O)Nc1c(I)c(NC(C)=O)c(I)c(C(=O)O)c1I
[14]
  outcome: inactive
[16]
  outcome: inactive
[5]
  outcome: inactive

## NC(=O)c1ccc(N)cc1
[13]
  outcome: inactive
[19]
  outcome: inactive
[2]
  outcome: inactive
[3]
  outcome: inactive
[4]
  outcome: inactive
[16]
  outcome: inactive
[5]
  outcome: inactive
[9]
  outcome: inactive
[10]
  outcome: inactive
[8]
  outcome: inactive
[12]
  outcome: inactive

## C[C@H]1C[C@H]2[C@@H]3CCC4=CC(=O)C=C[C@]4(C)[C@@]3(F)[C@@H](O)C[C@]2(C)[C@@]1(O)C(=O)CO
[1]
  outcome: inactive
[16]
  outcome: inactive
[5]
  outcome: inactive
[9]
  outcome: inactive
[6]
  outcome: inactive
[11]
  outcome: inactive
[12]
  outcome: inactive
[17]
  outcome: inactive
[18]
  outcome: inactive

## CO[Si](CCCNCCN)(OC)OC
[13]
  outcome: inactive
[4]
  outcome: inactive
[5]
  outcome: inactive
[6]
  outcome: inactive
[20]
  outcome: inactive
[10]
  outcome: inactive
[11]
  outcome: inactive
[8]
  outcome: inactive

## CN(C)c1ccc(C(c2ccccc2)c2ccc(N(C)C)cc2)cc1
[13]
  AC50: 7.62 µM (active)
[19]
  outcome: inactive
[1]
  outcome: inactive
[2]
  outcome: inactive
[4]
  outcome: inactive
[5]
  outcome: inactive
[11]
  outcome: inactive
[12]
  outcome: inactive

## C=CN1CCCCCC1=O
[13]
  outcome: inactive
[1]
  outcome: inactive
[2]
  outcome: inactive
[3]
  outcome: inactive
[6]
  outcome: inactive
[10]
  outcome: inactive
[8]
  outcome: inactive
